In publication PMC5540273 (PLoS ONE, 2017):

Assays:
Details in all cases: concentration: 1 μM, replicates: in singlicate; n = 1
[1] = test system: SGK
[2] = test system: SIK2
[3] = test system: SIK
[4] = test system: SLK
[5] = test system: T1, SNARK
T1 construct: gene NUAK2

[6] = test system: SNRK
[7] = test system: SRC
[8] = test system: SRMS
[9] = test system: SRPK1
[10] = test system: SRPK2
[11] = test system: SRPK3
[12] = test system: STK16
[13] = test system: STK33
[14] = test system: STK35
[15] = test system: STK36
[16] = test system: STK39
[17] = test system: SYK
[18] = test system: SgK110
[19] = test system: T2, TAK1
T2 construct: gene MAP3K7

[20] = test system: TAOK1
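Further: KINOMEscan kinase panel screen.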

SMILES	%Inh [1]	%Inh [2]	%Inh [3]	%Inh [4]	%Inh [5]	%Inh [6]	%Inh [7]	%Inh [8]	%Inh [9]	%Inh [10]	%Inh [11]	%Inh [12]	%Inh [13]	%Inh [14]	%Inh [15]	%Inh [16]	%Inh [17]	%Inh [18]	%Inh [19]	%Inh [20]
COc1cc2c(cc1OC[C@@H](O)CO)ncc1c3ccc(C#N)cc3[nH]c21	47%	65%	21%	0%	89%	58%	0%	0%	0%	0%	25%	0%	36%	0%	0%	0%	0%	0%	81%	0%
Cc1nnc(-c2ccc3occ(-c4ccc(C(C)O)cc4)c3c2)o1 (stereo not drawn)	1%	18%	10%	14%	2%	9%	18%	2%	0%	2%	0%	12%	0%	32%	19%	0%	14%	25%	25%	0%
CCc1ccnc(/C=C/c2n[nH]c3cc(Sc4ccccc4C(=O)NC)ccc23)c1	0%	0%	0%	0%	10%	0%	4%	100%	53%	0%	14%	0%	4%	0%	12%	0%	0%	47%	1%	0%
Cc1cn2c(=O)cc(N3CCOCC3)nc2n1Cc1cccc(Cl)c1Cl [GSK2334006]	0%	3%	4%	32%	0%	1%	42%	0%	21%	0%	0%	14%	4%	3%	0%	17%	21%	0%	0%	0%
Fc1ccc(-c2ncn(CCCN3CCOCC3)c2-c2cccnc2)cc1 [SB-211743]	39%	5%	0%	25%	0%	0%	0%	27%	0%	0%	0%	0%	0%	1%	0%	0%	32%	17%	0%	0%
O=c1cc(N2CCOCC2)nc2n(Cc3cccc(Cl)c3Cl)c(C3CC3)nn12 [GSK2358994]	30%	0%	0%	46%	0%	0%	22%	0%	17%	0%	0%	10%	0%	0%	3%	0%	0%	0%	0%	0%
COc1ccc(Nc2nccc(N3CCC(NC(=O)Nc4cc(C)ccc4C)C3)n2)cc1 (stereo not drawn) [GSK1379741]	0%	0%	0%	0%	0%	0%	0%	0%	27%	0%	0%	7%	0%	0%	100%	9%	0%	0%	0%	0%
CN1c2ccc(CNc3ccc(F)cc3)cc2-c2c(cnn2C)S1(=O)=O	0%	0%	0%	0%	0%	0%	0%	0%	0%	21%	0%	0%	0%	0%	0%	0%	27%	0%	0%	0%
Cc1ccc(NC(=O)c2ccnc(N3CCN(C)CC3)c2)cc1-c1ccc(C(=O)NCC2CC2)cc1 [GW775604]	0%	21%	0%	0%	0%	0%	0%	3%	0%	0%	5%	0%	0%	1%	0%	0%	26%	3%	0%	0%
CNc1ncnc2[nH]ncc12 [SKF-18355]	6%	0%	0%	10%	0%	0%	17%	22%	0%	0%	10%	0%	0%	0%	0%	9%	22%	0%	0%	0%
CCn1cnc2c(N)ncnc21 [GW345098]	25%	2%	19%	18%	0%	0%	20%	12%	24%	19%	18%	12%	10%	0%	5%	0%	3%	0%	4%	16%
N#Cc1c(N2CCOCC2)sc(-c2ccn[nH]2)c1-c1ccc(Cl)cc1	23%	4%	13%	17%	5%	12%	0%	0%	0%	0%	0%	33%	10%	0%	0%	17%	16%	0%	14%	0%
COC(=O)Nc1nc2cc(Oc3ccc(NC(=O)Nc4cc(F)ccc4F)cc3)ccc2[nH]1.Cl [GW701424]	2%	0%	0%	9%	0%	0%	0%	0%	0%	29%	0%	0%	0%	0%	0%	7%	0%	0%	8%	0%
Cl.Oc1cccc(Nc2ccnc3cc(-c4ccncc4)ccc23)c1 [GW494601]	12%	69%	72%	11%	12%	0%	100%	0%	46%	0%	0%	26%	41%	0%	0%	1%	82%	0%	41%	0%
COc1ccc(CNC(=O)NC2CCN(c3ccnc(Nc4ccc(OC)cc4)n3)C2)cc1 (stereo not drawn) [GSK1379727]	25%	0%	1%	0%	0%	0%	0%	5%	43%	35%	0%	16%	0%	0%	0%	5%	22%	7%	0%	0%
Nc1nccc(-c2c(-c3ccc(F)cc3)ncn2C2CCN(CC(F)(F)F)CC2)n1 [SB-236560]	25%	0%	0%	0%	0%	16%	0%	0%	19%	41%	6%	0%	0%	0%	26%	0%	0%	0%	21%	0%
COc1ccc(Nc2ncc(C#N)c(Nc3ccccc3C(N)=O)n2)cc1N1CCN(C)CC1.Cl [GSK1558669]	87%	96.4%	98.7%	100%	99.8%	85%	100%	99.5%	99.9%	66%	100%	98.3%	99.2%	99.3%	99.5%	100%	98.6%	66%	100%	86%
O=C(Nc1cccc(-c2nn3ncccc3c2-c2ccnc(Nc3cccc(C(F)(F)F)c3)n2)c1)c1c(F)cccc1F [GSK299495]	1%	0%	0%	81%	0%	0%	56%	21%	0%	16%	0%	3%	0%	54%	99%	15%	68%	0%	0%	44%
O=C(NCCNc1ccnc(Nc2ccc(F)cc2)n1)Nc1ccccc1F [GSK1379880]	0%	0%	0%	11%	0%	0%	6%	0%	5%	0%	2%	4%	0%	0%	48%	3%	26%	55%	0%	0%
CC(C)(C)n1cnc2c(N)ncnc21 [SKF-97359]	0%	0%	0%	0%	0%	0%	0%	0%	0%	36%	0%	0%	0%	0%	0%	0%	0%	85%	22%	0%
Cc1c(Cn2c(C)nn3c(=O)cc(N4CCOC(C)C4)nc23)cccc1C(F)(F)F (stereo not drawn) [GSK2344444]	9%	0%	0%	7%	0%	0%	0%	0%	32%	0%	0%	0%	0%	0%	0%	6%	12%	0%	0%	0%
